USP8 inh – blocks human USP8 ubiquitin-rhodamine cleavage | P40818 | purified USP8, Ub-rhodamine cleavage fluorescence, 30 min | inhibition, % at 20 µM | hit rate 4.2% among 47,000 | AID 1645853
USP30 inh – blocks human USP30 ubiquitin-rhodamine cleavage; hit rate 5.3% among 47,000; inhibition, % at 25 µM; Q70CQ3; purified USP30, Ub-rhodamine cleavage fluorescence
USP10 inh – human USP10 deubiquitinase inhibition. inhibition, % at 20 µM. AID 1645856. Q14694. hit rate 1.1% among 47,000. purified USP10, Ub-rhodamine fluorescence, 60 min
USP28 inh – inhibitors of human USP28 deubiquitinase; purified USP28, Ub-rhodamine cleavage fluorescence, 30 min; Q96RU2; hit rate 3% among 47,000; inhibition, % at 25 µM
USP17 inh – inhibitors of human USP17 deubiquitinase. A8MUK1. purified USP17, Ub-rhodamine cleavage fluorescence, 3 h. inhibition, % at 50 µM. hit rate 6.5% among 47,000. AID 1645855
Target sequence (A8MUK1 whole entry, looked up): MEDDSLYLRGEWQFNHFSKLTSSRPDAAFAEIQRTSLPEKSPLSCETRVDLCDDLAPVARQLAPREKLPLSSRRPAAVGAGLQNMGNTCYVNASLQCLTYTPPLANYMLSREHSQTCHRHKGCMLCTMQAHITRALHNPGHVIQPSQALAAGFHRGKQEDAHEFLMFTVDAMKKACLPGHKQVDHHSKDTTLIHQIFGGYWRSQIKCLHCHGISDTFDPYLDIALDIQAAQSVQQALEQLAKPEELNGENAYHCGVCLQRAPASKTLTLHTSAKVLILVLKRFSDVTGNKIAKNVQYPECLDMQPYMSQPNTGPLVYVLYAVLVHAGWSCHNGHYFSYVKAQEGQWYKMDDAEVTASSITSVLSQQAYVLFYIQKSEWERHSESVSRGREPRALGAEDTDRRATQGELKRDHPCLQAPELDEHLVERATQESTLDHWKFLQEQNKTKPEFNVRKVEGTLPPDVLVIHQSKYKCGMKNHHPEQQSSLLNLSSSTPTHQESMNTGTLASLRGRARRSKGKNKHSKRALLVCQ
* marks the source's active call; other numbers are inactive results; / = no result given. Most compounds without a hit are left out; they make up all but 14% or so of the library. No stated cut-off is given here; in the data, active means inhibition above about 30%; inactive means the rest.

SMILES | USP8 inh | USP30 inh | USP10 inh | USP28 inh | USP17 inh
COc1ccccc1NC(=O)c1c(-c2ccc(C)cc2)c2c3n(c(-c4ccc(Cl)cc4)cn13)CCCC2 | -12 | -133 | -4 | -16 | -10
CC(C)[C@H](NC(=O)N1CCn2c1nc1ccccc12)C(=O)N[C@H](Cc1ccccc1)C(=O)O | -1 | -9 | 5 | -5 | -5
Cc1cc(-c2ccc(S(=O)(=O)NCCc3ccccc3)s2)on1 | 20 | 35* | 6 | 20 | 29
COc1ccccc1C1(NC(=O)c2cncnc2)CCCC1 | -1 | 0 | 0 | 1 | 7
Oc1ccc2ccccc2c1CN1CCCC1 | 38* | -2 | 1 | 5 | 17
CCN1CCc2c(cccc2-n2nnc(C(=O)NCC3CCCO3)c2C)C1 (configuration not stated) | -2 | -125 | -4 | -34 | -38
c1cncc(CN2CCCC2c2nnn3cc(C4CC4)ccc23)c1 (configuration not stated) | -20 | -149 | -6 | -33 | -45
O=C(CCc1cccnc1)N1CCCC2(CCCN2Cc2ccccc2F)C1 (configuration not stated) | -65 | -3 | -6 | -4 | -20
O=C(Nc1ccc2c(c1)OCCO2)C1=CCN(Cc2ccccc2F)CC1 | -4 | 4 | 2 | 40* | -4
Cc1snc(SCc2nc(COc3ccc(Cl)cc3Cl)n[nH]2)c1C#N | -12 | 40* | 19 | 40* | 15
O=C(Cn1cnc2sc3c(c2c1=O)CCC3)N1CCc2ccccc21 | 48* | -30 | 0 | -37 | 16
CCN(Cc1ccccc1)S(=O)(=O)c1ccc(C(=O)Nc2sccc2C(N)=O)cc1 | -17 | / | -3 | / | 43*
Oc1ccc(-c2nnc(Nc3ccc(Cl)c(Cl)c3)c3ccccc23)cc1 | 53* | -29 | 21 | 20 | 49*
O=C(CSc1nnc(-c2ccccn2)n1-c1ccccc1)Nc1cccc2ccccc12 | 4 | 15 | -1 | 1 | 11
O=C1COc2ccc(C(=O)COC(=O)c3ccc4ccccc4n3)cc2N1 | 20 | -195 | -7 | -44 | 44*
O=C(CN(Cc1ccccc1Cl)C(=O)CCC(=O)Nc1ccccn1)NCc1ccco1 | 0 | 0 | 1 | -1 | -8
COc1cccc(CC(NC(C)=O)C(=O)NC2CCN(c3nc(OC)nc(OC)n3)CC2)c1 (configuration not stated) | -13 | -32 | -6 | -17 | -11
COc1ccc(-c2nn3c(N4CCN(c5ccccn5)CC4)cc(C)nc3c2C)cc1 | 3 | / | 1 | / | 84*
Cc1ccc(NC(=O)Nc2ccccc2)c(=O)n1CC(=O)N1CCN(c2ccccn2)CC1 | 14 | 11 | 0 | 9 | 12
CC(Nc1cc(-c2cccnc2)nc(-c2ccncc2)n1)c1ccccc1 (configuration not stated) | 7 | 13 | -12 | 6 | 24
COc1ccc(NC(=O)CSc2ncnc3c2oc2ccccc23)c(OC)c1 | 0 | 20 | 0 | 11 | 32*
O=C(NCc1ccccc1F)c1ccc(Cl)c(S(=O)(=O)N2CCCCC2)c1 | 5 | 22 | 9 | 38* | 9
CSc1nc(SCc2ccccc2Cl)c2c3c(sc2n1)COC(C)(C)C3 | 17 | -13 | -2 | 11 | 7
CC1CCN(Cc2nnc(-c3cn(CC(=O)NC4CCCCC4)c4ccccc34)o2)CC1 | 8 | 60* | 9 | 5 | 35*
O=C(NCc1ccccn1)c1cn(-c2cccc(Cl)c2)nn1 | -1 | 9 | 3 | -13 | 33*
SMILES | USP8 inh | USP30 inh | USP10 inh | USP28 inh | USP17 inh
Cc1ccc(-n2nnnc2CNS(=O)(=O)c2ccccc2)cc1C | 18 | 15 | 2 | 17 | 10
O=C1C(NS(=O)(=O)Cc2cc(F)cc(F)c2)CCN1c1ccccc1 (configuration not stated) | 11 | -13 | 4 | 18 | 47*
COc1ccc([C@@H]2CN(Cc3ccccn3)C[C@H]2c2cc(=O)[nH]c(C)n2)cc1 | 23 | -8 | -10 | 2 | 5
COc1cc(C)ccc1-n1c(-c2ccc(F)cc2)cn2c3c(=O)n(C)c(=O)n(C)c3nc12 | 9 | 39* | -1 | 2 | 43*
Cc1cccc(NC(=O)c2cc3ccccc3c(=O)s2)c1 | 33* | / | 18 | / | 69*
Cc1cc(NC(=O)c2ccccc2F)ccc1-c1cc2ccccc2oc1=O | -22 | 12 | 4 | 14 | 5
Cc1ccc(NC(=O)c2cc3c(s2)-c2ccccc2OC3)c(Cl)c1 | 28 | 41* | 6 | 14 | 27
Cc1noc(C)c1-c1ccc(S(=O)(=O)Nc2cccc(F)c2)cc1 | -5 | -16 | 5 | -8 | -3
CN1C(=O)COc2ccc(NC(=O)c3cc(-c4ccccc4)on3)cc21 | -1 | 27 | 4 | 12 | 74*
Cc1c(C(=O)Nc2ccc3c(c2)N(C)C(=O)CO3)oc2ccc(F)cc12 | 16 | -10 | 1 | -8 | 1
COc1ccc([C@H]2Oc3cc(OC)cc(O)c3C(=O)[C@@H]2[C@@H]2C(=O)c3c(O)cc(O)cc3O[C@H]2c2ccc(OC)cc2)cc1 | 19 | 0 | 68* | 9 | 41*
O=C(CCCc1c[nH]c2ccccc12)N1CCN(S(=O)(=O)c2ccc(Br)cc2)CC1 | -4 | 1 | 0 | -3 | 8
O=C(CCc1nnc2n(Cc3ccc(F)cc3)c(=O)c3ccccc3n12)NC1CCN(Cc2ccccc2)CC1 | 5 | 3 | -7 | 10 | 1
CCOC(=O)c1csc(-c2cc(C)on2)n1 | 9 | 7 | 2 | 4 | 6
Cc1ncc(C(=O)NC2CC2)c(=O)n1CC(=O)Nc1ccccc1F | -5 | -5 | -2 | -10 | -6
O=C(Cn1cc(-c2ccccc2)oc1=O)NCc1ccc(Cl)cc1 | 31* | 35* | -2 | 27 | 41*
COc1ccc(NC(=O)CSc2oc(-c3ccc(C)cc3)nc2S(=O)(=O)c2ccc(Br)cc2)c(OC)c1 | 13 | 16 | 2 | 10 | 59*
Cn1c(N2CCCCCC2)nc2c1c(=O)n(Cc1ccccc1Cl)c(=O)n2C | -20 | -5 | 0 | -6 | -9
CSc1nc2ncc3c(=O)n(CCc4ccccc4)ccc3n2n1 | 16 | 44* | 2 | 8 | 62*
COc1cccc(NC2=NS(=O)(=O)C(c3ccc(F)cc3)=C2C)c1 | -1 | 33* | 1 | 11 | 3
Cc1cccc(NC(=O)CSc2ccc(-n3cnc(-c4ccccc4)c3)nn2)c1 | -2 | 61* | 4 | 13 | 20
COc1ccc(CNC(=O)CCCc2nnc3c(=O)n(-c4cc(C)cc(C)c4)ccn23)cc1 | 78* | -1 | 35* | 9 | 39*
O=C(Nc1ccccc1)c1ccc(-c2ccc(N3CCCC3)nn2)cc1 | 15 | 39* | 1 | 22 | 22
COc1ccc(CC(=O)NC(C)c2nc(-c3cccnc3)n[nH]2)cc1 (configuration not stated) | 11 | 9 | 0 | 5 | 1
CC(C)(C)c1cc(C(=O)N2CCOCC2c2ccn[nH]2)n[nH]1 (configuration not stated) | 0 | -34 | -2 | -21 | -14
